Measurements as given in PubChem BioAssay (NCI).
Compounds without any hit were thinned out: in the full panel of roughly 83,000, 20% have a hit.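 Activity criterion: percent growth below 10, measured after cells in 96-well plates were exposed to a single compound concentration for 48 hours.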 Values without a mark were called inactive. The source made the active and inactive calls.

What was measured:
Test in all cases: NCI-60 one-dose screen, 48 h (100 = growth as untreated, 0 = no growth, -100 = all killed)
Conditions in all cases: 10 µM unless noted
HCT-15 colon = tested on: HCT-15 colon
HT29 colon = tested on: HT29 colon
SNB-19 CNS = tested on: SNB-19 CNS
U251 CNS = tested on: U251 CNS
PC-3 prostate = tested on: PC-3 prostate
SK-MEL-5 melanoma = tested on: SK-MEL-5 melanoma
UACC-62 melanoma = tested on: UACC-62 melanoma
LOX IMVI melanoma = tested on: LOX IMVI melanoma
SK-MEL-2 melanoma = tested on: SK-MEL-2 melanoma
EKVX NSCLC = tested on: EKVX NSCLC
SN12C renal = tested on: SN12C renal
UO-31 renal = tested on: UO-31 renal
TK-10 renal = tested on: TK-10 renal
ACHN renal = tested on: ACHN renal
CAKI-1 renal = tested on: CAKI-1 renal
A498 renal = tested on: A498 renal
CCRF-CEM leukemia = tested on: CCRF-CEM leukemia
MOLT-4 leukemia = tested on: MOLT-4 leukemia
SK-MEL-28 melanoma = tested on: SK-MEL-28 melanoma

SMILES	growth (HCT-15 colon)	growth (HT29 colon)	growth (SNB-19 CNS)	growth (U251 CNS)	growth (PC-3 prostate)	growth (SK-MEL-5 melanoma)	growth (UACC-62 melanoma)	growth (LOX IMVI melanoma)	growth (SK-MEL-2 melanoma)	growth (EKVX NSCLC)	growth (SN12C renal)	growth (UO-31 renal)	growth (TK-10 renal)	growth (ACHN renal)	growth (CAKI-1 renal)	growth (A498 renal)	growth (CCRF-CEM leukemia)	growth (MOLT-4 leukemia)	growth (SK-MEL-28 melanoma)
O=[N+]([O-])c1ccc(C(c2ccccc2)c2ccccc2)cc1	86.4%	84.4%	96.9%	102%	94.1%	96.7%	85.5%	69.7%	110%	94.8%	92%	80.4%	96.4%	90.3%	83.1%	91.3%	97.8%	95.2%	–
O=C(N/N=C/C=C\c1ccccc1)C(=O)N/N=C/C=C/c1ccccc1	108%	110%	120%	107%	109%	110%	114%	–	109%	111%	92.6%	91.3%	104%	125%	105%	127%	108%	109%	115%
Cc1ccc(S(=O)(=O)NCCNc2cc(-c3cn(C(C)(C)C)nc3-c3cccc(O)c3)ccn2)cc1	31.1%	17.2%	84.4%	62.9%	46.7%	30.9%	77%	–	84.3%	64.6%	66.5%	58%	103%	78.9%	77%	80.8%	60.7%	48.4%	57.7%
N=C(N)c1ccc(-c2cc(Cl)cc(Cl)c2)cn1	86.4%	55.5%	92.7%	97.3%	80%	89.3%	97.2%	–	101%	80.4%	91.6%	70.2%	115%	91.3%	68.4%	73.1%	8.61% (active)	89.1%	97.3%
CCCCN(CCCC)C(=N)c1ccnc2ccccc12	101%	89.1%	115%	107%	105%	119%	111%	101%	–	104%	113%	89.7%	105%	109%	108%	90.6%	8.24% (active)	42.6%	–
CC(C)c1ccc2occ(C=C3C(=O)NC(=O)NC3=O)c(=O)c2c1	85.8%	94.7%	81%	74.3%	92%	97.3%	82.1%	87.4%	93.5%	117%	91.5%	86.6%	84.6%	104%	103%	–	77.8%	66.8%	–
Cc1ccc(-c2nc(C(Cl)Cl)n3nc(-c4ccccc4)cc3n2)cc1	-26.8% (active)	-43.6% (active)	27.4%	-42.1% (active)	-13% (active)	78.5%	-8.44% (active)	–	55.9%	35.3%	70.4%	46.9%	-68.6% (active)	3.72% (active)	4.32% (active)	77.8%	–	103%	85.9%
Clc1cc2c(nn1)Nc1ccccc1S2	101%	102%	88.5%	97.3%	92.4%	95%	95.2%	98.6%	-4.79% (active)	52.3%	97.1%	106%	129%	99.1%	–	89.1%	93.7%	96.3%	–
COc1ccc(-c2ccc(-c3ccc(C(=N)N)s3)s2)cc1Cl	-76% (active)	-84% (active)	35.2%	-86.2% (active)	-92% (active)	67.5%	-92.1% (active)	–	96.2%	70.1%	-83.7% (active)	81.4%	-45.1% (active)	16.9%	68.3%	65.3%	-31.2% (active)	-57.3% (active)	90.1%
CCCCCCCCCCCCNC(=O)[C@H]1CSC(c2cc(Br)cs2)N1 (some centres not stated)	3.37% (active)	0.836% (active)	74.5%	-52.6% (active)	-35% (active)	53.4%	-84.5% (active)	–	-58.7% (active)	-64% (active)	-53.5% (active)	-76% (active)	-80.1% (active)	14.3%	77.9%	76.8%	-42.1% (active)	-59.8% (active)	-82% (active)
COc1ccc(-c2nc(/C=N/Nc3cc(C)nc4ccc(Cl)cc34)c(C)o2)cc1	-91.5% (active)	-96.1% (active)	-90.4% (active)	-95.9% (active)	-73.1% (active)	57%	14.5%	-97% (active)	101%	-19.4% (active)	-92.9% (active)	-98.4% (active)	-36.1% (active)	-100% (active)	-85.6% (active)	73%	-54.3% (active)	-46.7% (active)	–
Cc1ccc2ccccc2c1C[n+]1ccccc1	107%	92%	101%	83.6%	83.4%	110%	99.8%	94.5%	111%	58.2%	98.4%	84%	88.4%	106%	92.8%	79.3%	–	–	–
CC1CN(c2oc(-c3ccccc3)nc2C#N)CC(C)O1 (configuration not stated)	103%	106%	100%	103%	102%	93.1%	97%	–	102%	92.6%	97.9%	95.2%	116%	103%	87%	93.8%	104%	103%	104%
c1ccc(Nc2nc(Nc3ccccc3)nc(Nc3ccccc3)n2)cc1	82.9%	75.3%	98.3%	91.4%	79.7%	78%	83%	82.7%	85.8%	77.9%	100%	55.5%	74.6%	91.9%	85%	79%	–	65.7%	–
COc1cc(Nc2nc(N[C@H]3CCCC[C@@H]3N)nc3cc[nH]c(=O)c23)cc(OC)c1	60.9%	7.69% (active)	37.4%	44.3%	44.6%	57.7%	41.2%	-66.8% (active)	41.7%	–	33.2%	47.7%	66.5%	44.7%	51.4%	12.4%	-2.71% (active)	3.76% (active)	–
O=[N+]([O-])c1cccc(-c2nc3sccn3c2-c2ccnc(NCCCNS(=O)(=O)c3ccc(Cl)cc3)n2)c1	35.2%	56.4%	83.5%	87.8%	28.1%	-17.2% (active)	7.02% (active)	–	45.3%	50.9%	53.8%	22.2%	117%	47.8%	43.8%	68%	16.7%	13.7%	66%
N/C(=N\S(=O)(=O)c1ccccc1)Nc1nc2ccccc2s1	104%	92.1%	99%	96.7%	83.9%	90.5%	76.6%	97.5%	93.1%	86.9%	86.1%	–	108%	94.7%	89.3%	118%	109%	99.4%	–
